# Source: PubChem BioAssay (NCATS)
# Results filed as inconclusive are left out. A call without a number means that no potency is given here. The source made the active and inactive calls. Unless noted, calls follow the shape of the dose curve; as a rule, active = well fitted curve in the direction sought with a large enough effect; inconclusive = small, poorly fitted or top-dose-only effect, or another doubt; inactive = no such curve, though single readings can be large; an effect the other way counts as inactive or inconclusive.
# How the values were obtained:
# [1] = molecular target: Glutathione peroxidase 1 (Homo sapiens) (UniProt P07203); assay: Primary qHTS Assay for Inhibitors of Recombinant Selenoprotein Glutathione Peroxidase 1 (GPX1) (AID 1845191); conditions: recombinant GPX1, GR-coupled NADPH fluorescence, 15 min; series mostly up to 48.8 µM; also: nearly all actives have a fitted effect of over 65% in size
# Glutathione peroxidase 1 (Homo sapiens), sequence (P07203 whole entry, looked up): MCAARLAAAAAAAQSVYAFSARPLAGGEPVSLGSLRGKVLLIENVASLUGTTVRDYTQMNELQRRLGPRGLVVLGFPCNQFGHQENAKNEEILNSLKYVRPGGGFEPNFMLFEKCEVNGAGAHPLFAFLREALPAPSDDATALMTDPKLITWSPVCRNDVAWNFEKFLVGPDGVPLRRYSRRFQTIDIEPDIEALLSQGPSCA
# Method in brief: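 GPX1 10 nM, GR 100 nM, GSH 1 mM, NADPH 0.5 mM, CHP 0.5 mM (final). 30-min cpd preincubation, RT. Ex340/Em450 read t=0, t=15 min.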
# [2] = molecular target: Phospholipid hydroperoxide glutathione peroxidase GPX4 (Homo sapiens) (UniProt P36969); assay: Primary qHTS Assay for Inhibitors of Recombinant Selenoprotein Glutathione Peroxidase 4 (GPX4) (AID 1845192); conditions: recombinant GPX4, GR-coupled NADPH fluorescence, 15 min; series mostly up to 50 µM; also: nearly all actives have a fitted effect of over 65% in size; also: potency is read from the fitted curve at half-maximal effect
# Phospholipid hydroperoxide glutathione peroxidase GPX4 (Homo sapiens), sequence (P36969 whole entry, looked up): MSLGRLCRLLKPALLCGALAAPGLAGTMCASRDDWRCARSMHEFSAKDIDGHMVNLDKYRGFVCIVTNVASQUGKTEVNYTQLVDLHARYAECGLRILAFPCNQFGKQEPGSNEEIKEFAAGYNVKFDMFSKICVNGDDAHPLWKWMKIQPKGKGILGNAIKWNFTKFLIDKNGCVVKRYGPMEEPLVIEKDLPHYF
# Method in brief: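 qHTS, GR-coupled: GPX4 200 nM + cpd 30 min RT → GSH 1 mM, NADPH 0.5 mM, GR 100 nM → CHP 0.5 mM start; fluor 340/450 at t0 and t15 min; no-enzyme wells as control.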
# [3] = NCATS anti-infectives library activity on the primary C. elegans qHTS viability assay (AID 1745855; calls by dose curve; also: potency is read from the fitted curve at half-maximal effect); conditions: C. elegans worm area imaging, day 7; series mostly up to 41.8 µM
# Method in brief: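 Titration-based screen in worms: eggs hatched overnight in M9, L1 larvae fed TOP10 capsules in S medium with compound, incubated 21 °C for 7 days; fluorescent objects gated by size and intensity at days 0, 3 and 7.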
# [4] = NCATS anti-infectives library activity on HEK293 viability as a counter-qHTS vs the C. elegans viability qHTS (AID 1745854); conditions: HEK293 viability counter-screen; series mostly up to 41.8 µM
# Method in brief: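 CellTiter-Glo luminescence, read on a CCD imager, scored viability of HEK293 cells after 24 hr compound exposure at 37C. Library tested in several concentrations, 1:5 steps, up to 41.7 uM; digitonin served as control.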
# [5] = molecular target: Luciferin 4-monooxygenase (Photinus pyralis) (UniProt P08659); assay: Primary firefly luciferase (FLuc) qHTS assay for identification of artifact compounds. (AID 1845220); conditions: purified firefly luciferase, luminescence, 5 min; series mostly up to 54.1 µM; also: nearly all actives have a fitted effect of over 60% in size; also: potency is read from the fitted curve at half-maximal effect
# Method in brief: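 In this counter-screen for luciferase artifacts, test compounds met substrate (10 uM each luciferin and ATP) before 10 nM enzyme started the reaction. Light output was measured 5 min later.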
# [6] = Primary fluorescence-based thiol-reactive (MSTI) qHTS assay for identification of artifact compounds. (AID 1845221); conditions: MSTI thiol-reactivity probe, 1 h; series mostly up to 53.8 µM;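 also: thiol-reactive compounds lower the probe fluorescence signal; nearly all actives have a fitted effect of over 65% in size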
# Method in brief: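 Probe: MSTI 4 uM, PBS pH 7.4, 2% DMSO. Incubation 1 h, RT, light-protected. Readout fluorescence 525/598 nm.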
# [7] = test system: Nanoluciferase (engineered Oplophorus gracilirostris luciferase); assay: Primary Nanoluciferase (NLuc) qHTS assay for identification of artifact compounds. (AID 1845222); conditions: NLuc-conditioned medium, Nano-Glo luminescence, 5 min; series mostly up to 54.1 µM;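 also: NLuc secreted into diluted conditioned medium of S16 cells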
# Method in brief: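 Using secreted nanoluciferase in S16 culture medium (0.22 um filtered, 1:55 dilution), compounds were preincubated 15 min at RT. Signal was generated with Nano-Glo reagent (1:100) over 5 min.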
smiles,measurement,setting,value
Cc1ccc(-c2ncn(-c3ccc(Nc4nccc(-c5cccc(N6CCOCC6)c5)n4)cc3)n2)cn1,Potency,[1],inactive
same,Potency,[2],inactive
COc1cc(C(C)C)c2c(c1)S(=O)(=O)N(COc1cc(=O)n3cccc(OCCN4CCCCC4)c3n1)C2=O,Potency,[1],inactive
CN1CCN(c2ccc3nc(-c4c(N)c5c(F)cccc5[nH]c4=O)[nH]c3c2)CC1,Potency,[1],inactive
same,Potency,[2],inactive
COc1ccc(CC2SC(=O)NC2=O)cc1C(=O)NCc1ccc(C(F)(F)F)cc1 (stereo unspecified),Potency,[1],inactive
CC(C)C[C@H](NC(=O)CNC(=O)c1cc(Cl)ccc1Cl)B(O)O,Potency,[3],1290 nM (active)
same,Potency,[1],inactive
same,Potency,[2],inactive
NC(=O)c1cccc2cn(-c3ccc([C@@H]4CCCNC4)cc3)nc12,Potency,[4],inactive
same,Potency,[2],16100 nM (active)
same,Potency,[5],inactive
same,Potency,[6],inactive
same,Potency,[7],inactive
O=c1[nH]c(=O)n(C2CCCO2)cc1F (stereo unspecified),Potency,[1],inactive
same,Potency,[2],inactive
O=C(O)c1ccc2cc(-c3ccc(O)c(C45CC6CC(CC(C6)C4)C5)c3)ccc2c1,Potency,[1],inactive
c1cc(-c2cnn3cc(-c4ccc(OCCN5CCCCC5)cc4)cnc23)ccn1,Potency,[1],inactive
same,Potency,[2],inactive
OCc1ccc(-c2ccc(-c3ccc(CO)s3)o2)s1,Potency,[1],inactive
same,Potency,[2],inactive
same,Potency,[5],1310 nM (active)
CCCCCCCCCC(=O)N[C@@H](Cc1c[nH]c2ccccc12)C(=O)N[C@H](CC(N)=O)C(=O)N[C@@H](CC(=O)O)C(=O)N[C@@H]1C(=O)NCC(=O)N[C@@H](CCCN)C(=O)N[C@@H](CC(=O)O)C(=O)N[C@H](C)C(=O)N[C@@H](CC(=O)O)C(=O)NCC(=O)N[C@H](CO)C(=O)N[C@@H]([C@@H](C)CC(=O)O)C(=O)N[C@@H](CC(=O)c2ccccc2N)C(=O)O[C@@H]1C,Potency,[1],inactive
same,Potency,[2],inactive
same,Potency,[5],inactive
same,Potency,[6],inactive
